# Compounds without any hit were thinned out: in the full panel of roughly 83,000, 20% have a hit.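 For each line, cells grew in 96-well plates with the test compound present at a single concentration for 48 hours.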 Unmarked numbers belong to inactive results. Activity calls are given as the source filed them. The calls were made as follows: active = growth percent below 10; inactive = the rest.
# Columns and labels:
# Assay in all cases: NCI-60 one-dose screen, 48 h (100 = growth as untreated, 0 = no growth, -100 = all killed)
# Conditions in all cases: 10 µM unless noted
# [1] = tested on: SR leukemia
# [2] = tested on: RPMI-8226 leukemia
# [3] = tested on: OVCAR-8 ovarian
# [4] = tested on: OVCAR-5 ovarian
# [5] = tested on: OVCAR-4 ovarian
# [6] = tested on: SK-OV-3 ovarian
# [7] = tested on: IGROV1 ovarian
# [8] = tested on: OVCAR-3 ovarian
# [9] = tested on: HS 578T breast
# [10] = tested on: T-47D breast
# [11] = tested on: BT-549 breast
# [12] = tested on: MDA-MB-435 melanoma
# [13] = tested on: SW-620 colon
# [14] = tested on: MCF7 breast
# [15] = tested on: HCT-116 colon
# [16] = tested on: HCC-2998 colon
# [17] = tested on: KM12 colon
# [18] = tested on: NCI/ADR-RES ovarian
SMILES,growth [1],growth [2],growth [3],growth [4],growth [5],growth [6],growth [7],growth [8],growth [9],growth [10],growth [11],growth [12],growth [13],growth [14],growth [15],growth [16],growth [17],growth [18]
C#Cc1c2c(c(OC)c3c1OCO3)[C@H]([C@H]1OC(=O)c3c1ccc(OC)c3OC)N(C)CC2,9.19% (active),100%,95.2%,101%,92.7%,89.5%,82.5%,87.1%,99.1%,86.7%,90%,7.84% (active),84.5%,55.5%,89.8%,86.4%,59.9%,
c1ccc2cc(C[n+]3ccn(CCCCCCCCCCn4cc[n+](Cc5ccc6ccccc6c5)c4)c3)ccc2c1,-45.2% (active),9.87% (active),11.1%,12.8%,12.5%,-17.1% (active),-26.1% (active),4.99% (active),-1.11% (active),-0.597% (active),-39.6% (active),18.2%,23.2%,15.7%,13.3%,25.2%,-5.93% (active),
CC(=O)/C(=C\c1c(-c2ccccc2)[nH]c2ccccc12)S(C)(=O)=O,-25.2% (active),-32.2% (active),40.9%,78.3%,-29.6% (active),35.9%,54.1%,-54.6% (active),3.31% (active),1.27% (active),4.06% (active),-42.7% (active),13.7%,6.97% (active),21.2%,36.8%,4.04% (active),
O=CN1N=C(c2cccc(Nc3ccnc4cc(Cl)ccc34)c2)CC1c1ccccc1 (stereo unspecified),9.69% (active),27.7%,38%,36.3%,41.2%,8.25% (active),28.9%,-12.9% (active),1.24% (active),45.5%,35.7%,-34.4% (active),34.2%,,7.26% (active),12.4%,19.7%,3.37% (active)
COC(=O)C1Cc2ccccc2CN1C(=O)c1ccc2c(c1)Cc1ccccc1-2 (stereo unspecified),57.2% [50 µM],18.1% [50 µM],32.4% [50 µM],62.4% [50 µM],20.2% [50 µM],86% [50 µM],42.8% [50 µM],47% [50 µM],70.4% [50 µM],15.8% [50 µM],28.3% [50 µM],24.9% [50 µM],51.2% [50 µM],16.7% [50 µM],30.2% [50 µM],67.7% [50 µM],34.2% [50 µM],
COC1=CC(c2ccc[nH]2)=N/C1=C\c1[nH]c(C)c(CC(=O)NCc2ccccc2)c1C,-29.1% (active),18.4%,19.4%,31.5%,46.3%,25.7%,38.2%,11.1%,24.6%,15.1%,40.2%,15.9%,20.6%,,2.09% (active),13.9%,-46.1% (active),-40.7% (active)
O=C(/C=C/c1cn(-c2ccccc2)nc1-c1ccc(Cl)cc1)c1ccc(F)cc1,40.8%,67.5%,80.6%,99.3%,71.9%,82.6%,81.1%,78.8%,95.7%,38.9%,96%,326%,75.4%,41.8%,41.1%,186%,63.8%,
C=C(C)[C@@H]1CC[C@]2(CO)CC[C@]3(C)[C@H](CC[C@@H]4[C@@]5(C)CC[C@H](NCO)C(C)(C)[C@@H]5CC[C@]43C)[C@@H]12,-29.5% (active),-42% (active),-43.8% (active),-91.2% (active),-93.7% (active),-87.5% (active),-94.1% (active),-81.9% (active),-58.3% (active),-42.9% (active),74.3%,-84.5% (active),-79.7% (active),-62.8% (active),-62.1% (active),-63.3% (active),-77.5% (active),
